PubChem BioAssay (EPA / NIEHS)
Calls of active or inactive are those of the source. Rule for the calls: active = hit-call score of the fitted dose curve at least 0.9, where 1 is the maximum; inactive = score below 0.9.

Assays:
Details in all cases: mRNA level, 48 h; actives raise or lower the signal
[1] = read-out: Cytochrome P450 (CYP24A1), CYP24A1 (gene 1591); experiment: LTEA_HepaRG_CYP24A1: Life Technologies and Expression Analysis (LTEA) Assay for Cytochrome P450 (CYP24A1) using HepaRG (AID 2283478)
Procedure, shortened: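 qRT-PCR read-out: CYP24A1 transcript levels normalized to three housekeeping genes, bidirectional curve fits against 0.5% DMSO baseline. Human HepaRG cells treated 48 h with chemicals at eight concentrations from 100 uM in half-log steps.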

[2] = read-out: Cytochrome P450 (CYP1A2), CYP1A2 (gene 1544); experiment: LTEA_HepaRG_CYP1A2: Life Technologies and Expression Analysis (LTEA) Assay for Cytochrome P450 (CYP1A2) using HepaRG (AID 2283479)
Procedure, shortened: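 HepaRG, 48 h exposure, top 100 uM, half-log 8-pt, 0.5% DMSO vehicle, duplicates. Readout: TaqMan qRT-PCR of CYP1A2 mRNA, housekeeping-normalized (ACTB/GAPDH/POLR2A). Gain/loss fit relative to DMSO baseline.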

[3] = read-out: cysteine-aspartic acid protease (CASP8), CASP8 (gene 841); experiment: LTEA_HepaRG_CASP8: Life Technologies and Expression Analysis (LTEA) Assay for cysteine-aspartic acid protease (CASP8) using HepaRG (AID 2283480)
Procedure, shortened: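 qRT-PCR readout of CASP8 mRNA, normalized to three housekeeping genes, after 48 h chemical exposure of HepaRG cells; 8-point half-log series, top 100 uM, 0.5% DMSO vehicle. Bidirectional curve fitting against DMSO baseline.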

[4] = read-out: Cytochrome P450 2C19 (Homo sapiens) (UniProt P33261); experiment: LTEA_HepaRG_CYP2C19: Life Technologies and Expression Analysis (LTEA) Assay for CYP2C19 using HepaRG (AID 2283482)
Procedure, shortened: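 HepaRG, 48 h chemical exposure, 8-pt half-log series from 100 uM in 0.5% DMSO, duplicates. Readout: CYP2C19 mRNA by TaqMan qRT-PCR, housekeeping-normalized. Bidirectional fit vs DMSO baseline; phenobarbital 1mM as induction control.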

[5] = read-out: CYP2C8 (gene 1558); experiment: LTEA_HepaRG_CYP2C8: Life Technologies and Expression Analysis (LTEA) Assay for CYP2C8 using HepaRG (AID 2283483)
Procedure, shortened: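 HepaRG (human liver line), 48 h chemical exposure, 8-pt half-log series from 100 uM, 0.5% DMSO vehicle. Readout: CYP2C8 transcript by qRT-PCR, housekeeping-normalized. Bidirectional fit vs DMSO baseline.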

[6] = read-out: CYP2C9 (gene 1559); experiment: LTEA_HepaRG_CYP2C9: Life Technologies and Expression Analysis (LTEA) Assay for CYP2C9 using HepaRG (AID 2283484)
Procedure, shortened: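 HepaRG, 48 h dosing, 8-pt half-log series, top 100 uM, 0.5% DMSO vehicle. Read-out: CYP2C9 transcript by TaqMan qRT-PCR, housekeeping-normalized (ACTB/GAPDH/POLR2A). Gain or loss fitted vs DMSO baseline.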

[7] = read-out: CYP2E1 (gene 1571); experiment: LTEA_HepaRG_CYP2E1: Life Technologies and Expression Analysis (LTEA) Assay for CYP2E1 using HepaRG (AID 2283485)
Procedure, shortened: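 CYP2E1 transcript was measured by TaqMan qRT-PCR in human HepaRG cultures after 48 h chemical exposure (top 100 uM, half-log steps, 0.5% DMSO vehicle). Housekeeping-gene normalization; gain or loss fitted relative to DMSO baseline.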

[8] = read-out: CYP4A11 (gene 1579); experiment: LTEA_HepaRG_CYP4A11: Life Technologies and Expression Analysis (LTEA) Assay for CYP4A11 using HepaRG (AID 2283486)
Procedure, shortened: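 CYP4A11 transcript levels were quantified by TaqMan qRT-PCR after HepaRG human liver cells were treated for 48 hours with test chemicals (top 100 uM, half-log dilutions, 0.5% DMSO). Gain or loss of signal was fitted relative to DMSO.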

[9] = read-out: Cytochrome P450 3A4 (Homo sapiens) (UniProt P08684); experiment: LTEA_HepaRG_CYP3A4: Life Technologies and Expression Analysis (LTEA) Assay for CYP3A4 using HepaRG (AID 2283487)
Procedure, shortened: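 Differentiated HepaRG cells, plated 48 h, then dosed 48 h in serum-free induction medium with 0.5% DMSO, 8 half-log concentrations up to 100 uM, duplicate. CYP3A4 mRNA by qRT-PCR, normalized to ACTB/GAPDH/POLR2A; bidirectional fit versus DMSO.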

[10] = read-out: Pro-epidermal growth factor (Homo sapiens) (UniProt P01133); experiment: LTEA_HepaRG_EGF: Life Technologies and Expression Analysis (LTEA) Assay for Epidermal growth factor (EGF) using HepaRG (AID 2283489)
Procedure, shortened: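 qRT-PCR readout of EGF transcript after 48 h chemical exposure of HepaRG cells; eight concentrations from 100 uM down in half-log steps, duplicate wells, 0.5% DMSO vehicle. Bidirectional curve fitting against DMSO baseline.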

[11] = read-out: Early growth response protein 1 (EGR1) transcription factor, EGR1 (gene 1958); experiment: LTEA_HepaRG_EGR1: Life Technologies and Expression Analysis (LTEA) Assay for Early growth response protein 1 (EGR1) transcription factor using HepaRG (AID 2283490)
Procedure, shortened: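 HepaRG, 48 h exposure, 8-pt half-log series from 100 uM, 0.5% DMSO vehicle; EGR1 transcript by TaqMan qRT-PCR (Fluidigm array), housekeeping-normalized; bidirectional fit relative to DMSO baseline.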

[12] = read-out: Ezrin (EZR), EZR (gene 7430); experiment: LTEA_HepaRG_EZR: Life Technologies and Expression Analysis (LTEA) Assay for Ezrin (EZR) using HepaRG (AID 2283491)
Procedure, shortened: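 EZR transcript levels came from Fluidigm qRT-PCR and were normalized to three housekeeping genes after 48 h chemical exposure of HepaRG cells. Dosing used an 8-point half-log series with a 100 uM top concentration in 0.5% DMSO, tested in duplicate; both directions were fitted versus vehicle.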

[13] = read-out: Cytochrome P450 3A7 (Homo sapiens) (UniProt P24462); experiment: LTEA_HepaRG_CYP3A7: Life Technologies and Expression Analysis (LTEA) Assay for CYP3A7 using HepaRG (AID 2283492)
Procedure, shortened: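 CYP3A7 transcript levels were read by TaqMan qRT-PCR on Fluidigm arrays after 48 h chemical exposure of human HepaRG cells, with housekeeping-gene normalisation. Eight half-log concentrations up to 100 uM in 0.5% DMSO were tested in duplicate.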

[14] = read-out: CYP3A5 (gene 1577); experiment: LTEA_HepaRG_CYP3A5: Life Technologies and Expression Analysis (LTEA) Assay for CYP3A5 using HepaRG (AID 2283493)
Procedure, shortened: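 qRT-PCR read-out: CYP3A5 transcript in HepaRG lysates, housekeeping-normalized (ACTB/GAPDH/POLR2A), fitted bidirectionally against 0.5% DMSO baseline. Exposure 48 h, eight half-log concentrations up to 100 uM, duplicates.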

[15] = read-out: Fatty Acid-Binding Protein 1 (FABP1), FABP1 (gene 2168); experiment: LTEA_HepaRG_FABP1: Life Technologies and Expression Analysis (LTEA) Assay for Fatty Acid-Binding Protein 1 (FABP1) using HepaRG (AID 2283494)
Procedure, shortened: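 qRT-PCR readout of FABP1 transcript (normalized to three housekeeping genes) after 48 h chemical exposure of HepaRG cells; eight concentrations, half-log steps, max 100 uM, 0.5% DMSO vehicle; gain or loss fitted relative to DMSO baseline.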

[16] = read-out: Cytochrome P450 4A22 (Homo sapiens) (UniProt Q5TCH4); experiment: LTEA_HepaRG_CYP4A22: Life Technologies and Expression Analysis (LTEA) Assay for Cytochrome P450 4A22 (CYP4A22) using HepaRG (AID 2283495)
Procedure, shortened: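 HepaRG, 48 h post-plating -> serum-free induction medium; dosed 48 h, duplicate, 8 conc. (100 uM top, half-log), 0.5% DMSO. Readout: CYP4A22 mRNA by qRT-PCR, ACTB/GAPDH/POLR2A normalization; gain/loss fit relative to DMSO.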

[17] = read-out: Glutathione S-Transferase (GSTA2), GSTA2 (gene 2939); experiment: LTEA_HepaRG_GSTA2: Life Technologies and Expression Analysis (LTEA) Assay for Glutathione S-Transferase (GSTA2) using HepaRG (AID 2283497)
Procedure, shortened: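 qRT-PCR readout of GSTA2 transcript, normalized to three housekeeping genes, fitted bidirectionally against 0.5% DMSO baseline. Differentiated HepaRG cells received compound for 48 h at 8 concentrations (top 100 uM, half-log steps).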

[18] = read-out: DNA damage-inducible transcript 3 (DDIT3), DDIT3 (gene 1649); experiment: LTEA_HepaRG_DDIT3: Life Technologies and Expression Analysis (LTEA) Assay for DNA damage-inducible transcript 3 (DDIT3) using HepaRG (AID 2283488)
Procedure, shortened: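 qRT-PCR readout (Fluidigm TaqMan), housekeeping-normalized to ACTB, GAPDH, POLR2A. HepaRG cells, 48 h exposure, 8-point half-log series from 100 uM in 0.5% DMSO, duplicates. Gain or loss of signal fitted against DMSO baseline.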

[19] = read-out: Cytochrome P450 7A1 (Homo sapiens) (UniProt P22680); experiment: LTEA_HepaRG_CYP7A1: Life Technologies and Expression Analysis (LTEA) Assay for Cytochrome P450 7A1 (CYP7A1) using HepaRG (AID 2283496)
Procedure, shortened: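 Using 0.5% DMSO as vehicle and baseline, chemicals were tested in duplicate over an 8-point range from 100 uM on HepaRG cells for 48 h; qRT-PCR signals were normalised to ACTB, GAPDH and POLR2A.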

Measured: AC50

Chain of Cytochrome P450 3A7 (Homo sapiens) (P24462 whole entry, looked up): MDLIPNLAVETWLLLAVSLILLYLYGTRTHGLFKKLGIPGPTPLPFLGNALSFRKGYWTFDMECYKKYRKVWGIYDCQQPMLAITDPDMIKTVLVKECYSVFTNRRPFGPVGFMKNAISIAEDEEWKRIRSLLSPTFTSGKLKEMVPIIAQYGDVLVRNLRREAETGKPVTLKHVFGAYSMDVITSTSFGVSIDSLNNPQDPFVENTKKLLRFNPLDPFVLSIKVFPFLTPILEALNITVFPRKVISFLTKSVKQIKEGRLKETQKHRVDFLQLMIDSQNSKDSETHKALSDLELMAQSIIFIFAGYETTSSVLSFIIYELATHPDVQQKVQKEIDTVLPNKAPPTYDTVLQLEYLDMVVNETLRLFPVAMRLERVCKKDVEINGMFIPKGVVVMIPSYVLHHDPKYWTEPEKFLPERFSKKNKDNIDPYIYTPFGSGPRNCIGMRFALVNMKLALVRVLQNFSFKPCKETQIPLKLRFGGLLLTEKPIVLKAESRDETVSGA
Chain of Cytochrome P450 2C19 (Homo sapiens) (P33261 whole entry, looked up): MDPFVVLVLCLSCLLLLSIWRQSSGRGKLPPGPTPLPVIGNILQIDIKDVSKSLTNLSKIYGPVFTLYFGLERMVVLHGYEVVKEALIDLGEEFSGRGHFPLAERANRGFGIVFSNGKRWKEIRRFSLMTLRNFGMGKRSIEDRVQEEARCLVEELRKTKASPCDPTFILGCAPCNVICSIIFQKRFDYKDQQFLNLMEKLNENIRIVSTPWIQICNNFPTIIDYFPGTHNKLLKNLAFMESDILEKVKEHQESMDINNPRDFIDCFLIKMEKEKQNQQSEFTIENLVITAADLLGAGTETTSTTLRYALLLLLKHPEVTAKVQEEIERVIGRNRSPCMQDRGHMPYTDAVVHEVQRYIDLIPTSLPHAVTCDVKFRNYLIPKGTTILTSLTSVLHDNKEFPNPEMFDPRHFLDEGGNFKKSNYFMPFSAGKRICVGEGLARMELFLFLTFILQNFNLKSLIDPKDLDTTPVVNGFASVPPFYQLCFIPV
Chain of Cytochrome P450 3A4 (Homo sapiens) (P08684 whole entry, looked up): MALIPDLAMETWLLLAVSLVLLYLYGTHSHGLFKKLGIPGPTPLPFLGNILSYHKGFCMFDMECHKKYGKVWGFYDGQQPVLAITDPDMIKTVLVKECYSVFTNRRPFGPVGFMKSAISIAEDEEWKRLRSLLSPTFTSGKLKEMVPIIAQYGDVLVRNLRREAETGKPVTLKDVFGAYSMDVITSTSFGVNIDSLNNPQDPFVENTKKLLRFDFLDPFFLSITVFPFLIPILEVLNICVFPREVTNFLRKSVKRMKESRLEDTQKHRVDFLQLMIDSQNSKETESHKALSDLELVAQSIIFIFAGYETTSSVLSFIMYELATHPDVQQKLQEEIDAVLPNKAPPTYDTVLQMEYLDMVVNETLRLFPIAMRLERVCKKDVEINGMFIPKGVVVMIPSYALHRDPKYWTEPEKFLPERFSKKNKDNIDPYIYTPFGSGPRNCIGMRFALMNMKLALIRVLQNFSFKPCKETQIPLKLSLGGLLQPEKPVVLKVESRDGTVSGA

ClC1=C(Cl)C(Cl)(Cl)C(Cl)=C1Cl
not listed: [18] | [19]
inactive: all other assays above

CC(C)(C)c1cc(C(C)(C)C)c(O)c(C(C)(C)C)c1
active: [2] 5.21 µM | [7] 17 µM | [9] 8.55 µM | [13] 10.9 µM
not listed: [11] | [15] | [19]
inactive: all other assays above

CN(C)C=O
not listed: [11] | [18]
inactive: all other assays above
